# Assay outcomes deposited in PubChem BioAssay by National Center for Advancing Translational Sciences (NCATS).
# JMJD2A Tudor: JMJD2A Tudor domain (human) inhibition. 390,000 tested, 4.4% active. AlphaScreen JMJD2A-Tudor / H3K4me3 peptide binding. AID 504339. O75164. Potency, µM (highest dose often 114 µM), usual class: inhibitors; note: nearly all actives have a fitted effect of over 50% in size
# Target sequence (O75164 whole entry, looked up, the tested form may be a part): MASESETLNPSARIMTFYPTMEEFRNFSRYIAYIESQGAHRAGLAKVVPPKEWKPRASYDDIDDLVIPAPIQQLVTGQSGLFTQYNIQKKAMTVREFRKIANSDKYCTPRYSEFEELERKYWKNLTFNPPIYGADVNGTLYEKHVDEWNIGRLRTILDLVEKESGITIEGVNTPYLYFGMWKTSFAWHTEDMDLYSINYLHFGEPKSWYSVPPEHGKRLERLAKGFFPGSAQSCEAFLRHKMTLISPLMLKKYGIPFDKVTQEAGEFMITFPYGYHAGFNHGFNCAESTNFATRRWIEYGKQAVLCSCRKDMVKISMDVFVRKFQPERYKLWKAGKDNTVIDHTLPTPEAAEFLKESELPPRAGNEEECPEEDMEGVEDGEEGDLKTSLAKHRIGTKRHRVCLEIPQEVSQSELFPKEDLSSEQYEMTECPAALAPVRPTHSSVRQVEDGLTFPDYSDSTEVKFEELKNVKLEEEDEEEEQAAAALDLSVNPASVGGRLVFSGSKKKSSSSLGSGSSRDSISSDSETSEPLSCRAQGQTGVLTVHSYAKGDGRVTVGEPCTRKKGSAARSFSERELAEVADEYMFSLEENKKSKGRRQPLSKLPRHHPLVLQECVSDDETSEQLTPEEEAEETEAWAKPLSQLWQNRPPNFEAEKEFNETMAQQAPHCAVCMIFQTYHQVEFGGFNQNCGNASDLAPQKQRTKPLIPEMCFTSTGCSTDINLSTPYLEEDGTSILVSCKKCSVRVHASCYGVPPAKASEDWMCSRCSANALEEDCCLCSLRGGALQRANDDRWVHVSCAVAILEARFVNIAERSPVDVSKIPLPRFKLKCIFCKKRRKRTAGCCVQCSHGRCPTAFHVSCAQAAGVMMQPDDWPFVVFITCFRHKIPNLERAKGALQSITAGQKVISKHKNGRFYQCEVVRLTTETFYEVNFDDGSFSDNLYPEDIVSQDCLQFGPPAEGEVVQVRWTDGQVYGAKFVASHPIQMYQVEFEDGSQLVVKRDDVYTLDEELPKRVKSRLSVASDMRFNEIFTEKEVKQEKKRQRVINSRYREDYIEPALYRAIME
# BAZ2B block: BAZ2B (human) inhibition. Q9UIF8. AlphaScreen BAZ2B-H3K14Ac peptide displacement. Potency, µM (top dose mostly 114 µM), actives largely listed as inhibitors. 360,000 tested, 4.4% active; note: nearly all actives have a fitted effect of over 60% in size
#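 AlphaScreen displacement of biotin-H3(5-23)K14Ac peptide (50 nM final) from BAZ2B (50 nM final) in PBS pH 7.4, 0.01% Tween-20; complex preformed 30 min RT, then compounds (top 110 uM) 30 min RT, beads 20 min dark.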
# HP1b binding inh: blocks HP1-beta chromodomain binding to methylated histone tails | P83916 | AlphaScreen HP1-beta / biotin-H3K9me3 peptide binding | Potency, µM (top dose mostly 114 µM), most hits filed as inhibitors | 390,000 tested, 0.56% active | AID 540317; note: nearly all actives have a fitted effect of over 70% in size
#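 HP1-beta protein (50 nM final) preincubated 30 min at room temperature with biotinylated H3(1-18)K9me3 peptide (50 nM) in PBS pH 7.4, 0.01% Tween-20, then compound added for 30 min. AlphaScreen streptavidin donor/nickel chelate acceptor beads (10 ug/mL final), 30 min dark, luminescence read.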
# L3MBTL1 inh: blocks human L3MBTL1; 230,000 tested, 0.66% active; AlphaScreen L3MBTL1–H3K9me1 peptide binding; Potency, µM (top dose mostly 57.1 µM), actives largely listed as inhibitors; Q9Y468; note: nearly all actives have a fitted effect of over 60% in size
#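 L3MBTL1 (50 nM) pre-complexed 30 min with biotinylated H3(1-15)K9me1 peptide (75 nM), then compounds added for 30 min at room temperature; AlphaScreen streptavidin donor/nickel chelate acceptor beads (10 ug/mL final) read after 30 min dark incubation.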
# PLK1 PBD block: inhibitors of human PLK1 polo-box domain binding; P53350; Plk1 PBD binding of FITC phosphopeptide, fluorescence polarization; Potency, µM, most hits filed as inhibitors; 360,000 tested, 2.8% active; AID 720504; note: series mostly up to about 57 µM; nearly all actives have a fitted effect of over 65% in size
# VDR inh: vitamin D3 receptor (human) inhibition; Potency, µM, most hits filed as inhibitors; P11473; VDR-SRC2-3 peptide fluorescence polarization, 2 h; 400,000 tested, 0.93% active; AID 504847
#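 Reagent solutions, kept cold and dark, are dispensed first; compounds are then pinned in at 23 nl, plates briefly spun, and incubated 2 h at ambient temperature. Inhibition of VDR–SRC2-3 peptide binding is read by fluorescence polarization.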
# A number is an active result; n = inactive; u = inconclusive; x = not tested or not shown; [ ] = dose if it differs, or a comment. Most compounds without a hit are left out; they make up all but 6.9% or so of the library. Calls come from the whole dose curve; as a rule, active = well fitted curve in the direction sought with a large enough effect; inconclusive = small, poorly fitted or top-dose-only effect, or another doubt; inactive = no such curve, though single readings can be large; an effect the other way counts as inactive or inconclusive.
SMILES,JMJD2A Tudor,BAZ2B block,HP1b binding inh,L3MBTL1 inh,PLK1 PBD block,VDR inh
CCOc1ccc(Oc2nc(Nc3ccc(C)cc3)nc(N(C)C)n2)nn1,n[11.4 µM],n,n,x,21µM,n
CC1(C)Cc2c(C#N)c(NCC3CCCO3)nc(-c3ccco3)c2CO1 (stereo not drawn),n,n,n,n[11.4 µM],n,n
Nc1ncnc(Oc2cccc3cccnc23)c1[N+](=O)[O-],n,45µM,n,n[11.4 µM],n,n
COc1ccc(OC)c(C(=O)CSc2ncc3c(n2)-c2ccccc2N(Cc2ccccc2C)S3(=O)=O)c1,n,n,n,x,x,n
COc1ccccc1/C=N/Nc1nc(C)cc(=O)[nH]1,x,x,x,x,n,x
COc1cccc(N2CCN(Cc3nc(N)nc(Nc4ccccc4OC)n3)CC2)c1,n,50µM,n,n,n,n
O=[N+]([O-])c1ccccc1CNC1CCCCCC1,50.1µM,u,u,n,n,n
Cc1ccc(-c2nnc(-c3cccc(Br)c3)o2)cc1,50µM,n,n,n[11.4 µM],27µM,u
COc1cc(/C=C2/C(=N)N3N=C(CC(=O)N4CCOCC4)SC3=NC2=O)ccc1OCc1ccccc1F,n,u,n,x,u,n
COc1ccccc1NS(=O)(=O)c1cc(N2Cc3ccccc3C2=N)ccc1N1CCOCC1,u,x,u,n,21µM,n
N#C/C(=C(/O)C(Cl)(Cl)Cl)c1nc2ccccc2[nH]1,50µM,n,n,n,n,n
CC(=O)Nc1ccccc1-c1nn[nH]n1,n,u,n,x,n,n
CCOc1ccc(C(CC(=O)O)NS(=O)(=O)c2ccc(C)cc2)cc1OC (stereo not drawn),n[11.4 µM],n,n,n,21.2µM,n
CCN(CC)S(=O)(=O)c1ccc(C(=O)NCc2n[nH]c(=S)n2-c2ccccc2OC)cc1,22µM,n,n,n,n,n
Cc1nc(-c2cccc(F)c2)sc1CCNC(=O)Cc1ccc(F)cc1,n,n,n,x,x,n
c1ccc(-c2cnc(SCCN3CCOCC3)n2CC2CCCO2)cc1 (stereo not drawn),3.5µM,20µM,u,n,n,n
CN(C)[C@H]1CCN([C@H]2CS(=O)(=O)N[C@@H]2COCc2ccccc2)C1,x,x,x,x,n,x
O=C(CN1CCCCCCC1)N/N=C/c1ccc(F)c(F)c1,3.2µM,n,n,n,n,n
S=C(NCC1CCCO1)c1ccc(Br)cc1 (stereo not drawn),n,n,u,n,12µM,u
COC(=O)c1c(NC(=O)/C(C#N)=C/c2ccccc2)sc2c1CCC2,n,n,n,x,x,u
O=[N+]([O-])c1ccc(N2CCN(Cc3ccncc3)CC2)cc1,22.4µM,50.1µM,u,n,n,n
CCn1c(=O)c(C(=O)Nc2ccc(C(C)=O)cc2)nc2ccccc21,n,n,n,x,x,n
O=[N+]([O-])c1ccc2c(c1)N([O-])C1(CCCCC1)[N+]2=O,u,39.8µM,u,n,11.9µM,u
CCOC(=O)c1cc2c(=O)n3ccccc3nc2n(CCCOC)c1=NC(=O)c1c(-c2ccccc2Cl)noc1C,n,n,n,x,x,n
O=C(/C=C/Sc1ccccc1)c1ccccc1,n,n,n,x,13µM,n
SMILES,JMJD2A Tudor,BAZ2B block,HP1b binding inh,L3MBTL1 inh,PLK1 PBD block,VDR inh
CC(=O)c1ccc(OCC(O)CN2CCN(Cc3ccc4c(c3)OCO4)CC2)cc1 (stereo not drawn),63.1µM,n,n,n,26.7µM,u
Nc1nc2n(n1)C(=O)CC(c1ccccc1)N2 (stereo not drawn),n,n,n,x,27µM,n
Cc1onc(-c2c(F)cccc2Cl)c1C(=O)NCc1ccc(F)cc1,n,n,n,x,n,n
Cc1ccccc1NC(=O)CSCc1cc(=O)n2ccsc2n1,n,n,n,x,n,n
CCOC(=O)c1cc(C)n(CC2CCC(C(=O)Nc3ccc(C(=O)OC)cc3)CC2)c1C (stereo not drawn),n,n,n,x,x,n
O=C1c2ccccc2-n2c1nc1ccccc1c2=O,n,n,n,n,n,n
Cc1c(N2C(=O)CSC2c2ccco2)c(=O)n(-c2ccccc2)n1C (stereo not drawn),n,n,n,n,n,n
COc1cccc(C(=O)Nc2nc3nc(C)c(C)c(=O)n3[nH]2)c1,89µM,u,n,x,x,n
Cc1ccc(C(=O)/C=C/c2ccccc2)o1,n,n,n,x,n,u
CC(=O)N1CCc2c(sc3c2c(=O)n(-c2ccccc2)c(=O)n3CC(=O)c2ccc(F)cc2)C1,n,n,n,x,x,n
COc1cc(/C=C2/C(=O)NN(c3cccc(C)c3)C2=O)cc([N+](=O)[O-])c1O,56.2µM,39.8µM,u,u,u,n
Cc1ccc2occ(CC(=O)Nc3c(C)cccc3C)c2c1,n,n,n,x,x,n
COc1cc(C(=O)OC2CC[C@]3(C)C4CCC5[C@]6(O)CC(O)[C@]7(O)C(CN8CC(C)CCC8[C@]7(C)O)[C@]6(O)C[C@@]53O[C@]24O)cc(OC)c1OC (stereo partly drawn),x,x,x,x,x,n
Cc1cc(=O)[nH]c(N/N=C/C(C)c2ccccc2)n1 (stereo not drawn),1.12µM,n,n,n,n,n
COc1ccccc1-c1sc2cc3c(cc2c1-c1ccc2c(c1)OCO2)OCO3,n,79.4µM,n,n,n,n
O=C(NCCOc1ccccc1)c1ccc2c(c1)S(=O)(=O)c1cc(Cl)ccc1C2=O,u,x,n,n,n,n
CCN1C(=NCC(C)C)N[C@@H](c2cccc(C(F)(F)F)c2)C(C(=O)OC)=C1C,18µM,u,n,n,n,n
Cc1ccc(NC(=O)c2ccc(CN3CC(=O)N4CCCCC4C3=O)cc2)cc1 (stereo not drawn),n,n,n,x,x,n
CC(=O)CCC(=O)OCC(=O)Nc1ccc(SC(F)F)cc1,n,n,n,x,u,n
CCOC(=O)C1CCN(C(=O)COC(=O)CSc2ccc([N+](=O)[O-])cc2)CC1,n,n,n,n,u,u
Cc1[nH]c2ccccc2c1-c1csc(N)n1,n,u,n,n,u,n
COc1ccc(CCNc2nc(-c3ccc(F)cc3)c(CC(=O)O)s2)cc1OC,n,n,u,x,8.4µM,79µM
COc1ccc(CCC(=O)Nc2cccc(S(=O)(=O)N3CCCC3)c2)cc1OC,n,n,n,n,n,n
O=C(c1cccn(Cc2ccc(C(F)(F)F)cc2)c1=O)N1CCOCC1,n[11.4 µM],n,n,x,26.7µM,n
COc1cccc(C)c1NC(=O)C(OC(=O)CNC(=O)c1ccccc1)c1ccccc1 (stereo not drawn),n,x,x,x,x,x
SMILES,JMJD2A Tudor,BAZ2B block,HP1b binding inh,L3MBTL1 inh,PLK1 PBD block,VDR inh
CN1CCN(C(c2cccnc2)c2ccc3cccnc3c2O)CC1 (stereo not drawn),u,10µM,u,x,18.9µM,n
CCOC(=O)c1cnc(-n2[nH]c(C)cc2=O)[nH]c1=O,2.82µM,1.78µM,50.1µM,3.16µM,n,n
O=C(NC(=S)NNC(=O)c1ccccc1O)c1cccc([N+](=O)[O-])c1,79µM,45µM,n,x,n,n
O=C(Nc1ccc(S(=O)(=O)Nc2ncccn2)cc1)c1cccc(Cl)c1,n,n,n,x,x,n
O=C(Cc1ccc(Br)cc1)Nc1ncc([N+](=O)[O-])s1,n,50µM,n,x,u,n
O=C1c2ccccc2C(=O)c2c1cccc2N1CCOCC1,35µM,16µM,40µM,u,n,n
